Inconclusive results are not listed. Activity calls are given as the source filed them. Unless noted, calls come from the whole dose curve; as a rule, active = well fitted curve in the direction sought with a large enough effect in the repeat runs; inconclusive = weak or mixed curves; inactive = no such curve, though single readings can be large; an effect the other way counts as inactive or inconclusive.
How the values were obtained:
[1] = target: Aryl hydrocarbon receptor (Homo sapiens) (UniProt P35869); experiment: qHTS assay to identify small molecule that activate the aryl hydrocarbon receptor (AhR) signaling pathway (AID 743085); note: nearly all actives have a fitted effect of over 15% in size; note: potency is the fitted concentration of half-maximal effect;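 for activation: HG2L7.5c1 human HepG2 liver cells with stably integrated DRE-driven firefly reporter; series mostly up to about 70 µM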
Summary of the method: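 Reporter assay in engineered HepG2 line HG2L7.5c1, whose plasmid carries twenty dioxin responsive elements upstream of firefly luciferase. Treatment lasted 24 h at 37C; ONE-Glo luminescence gauged induction.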

[2] = qHTS assay to identify small molecule that activate the aryl hydrocarbon receptor (AhR) signaling pathway - cell viability counter screen (AID 743086);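 note: HepG2 liver cells carrying the AhR DRE luciferase reporter; series mostly up to about 70 µM; nearly all actives have a fitted effect of over 45% in size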
Summary of the method: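 Cytotoxicity counter screen: CellTiter-Fluor signal (30 min, 37 C) in 4000 HepG2 cells/well carrying the DRE-luciferase reporter, following 24 h compound exposure at 37 C.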

[3] = target: Peroxisome proliferator-activated receptor gamma (Homo sapiens) (UniProt P37231); experiment: qHTS assay to identify small molecule agonists of the peroxisome proliferator-activated receptor gamma (PPARg) signaling pathway (AID 743094; active = well fitted activation curve with a large enough effect in the signal ratio in the repeat runs, not every such curve was filed as active; the % refers to the signal ratio)
Summary of the method: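 Beta-lactamase FRET fluorescence was the read-out after a 1 h room-temperature substrate step, following 17 h compound treatment at 37C of HEK293H cells expressing a UAS-driven bla reporter responsive to PPARg.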

[4] = target: Peroxisome proliferator-activated receptor gamma (Homo sapiens) (UniProt P37231); experiment: qHTS assay to identify small molecule antagonists of the peroxisome proliferator-activated receptor gamma (PPARg) signaling pathway (AID 743191; calls by dose curve; note: series mostly up to about 63 µM; nearly all actives have a fitted effect of over 30% in size)
Summary of the method: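 Beta-lactamase reporter under UAS control in HEK293H PPARg-bla cells; compound treatment 17 h at 37C. Read-out: fluorescence intensity after 1 h room-temperature incubation with LiveBLAzer B/G FRET substrate.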

[5] = qHTS assay to identify small molecule antagonists of the peroxisome proliferator-activated receptor gamma (PPARg) signaling pathway - cell viability counter screen (AID 743194); note: nearly all actives have a fitted effect of over 55% in size
Summary of the method: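 Viability was measured as CellTiter-Glo luminescence in GeneBLAzer PPARg UAS-bla HEK293H cells. These cells had been exposed 17 h at 37 C to compounds together with rosiglitazone at 50 nM final, with the beta-lactamase readout taken in the same wells.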

[6] = qHTS assay for small molecule agonists of the antioxidant response element (ARE) signaling pathway (AID 743202; active = well fitted activation curve with a large enough effect in the signal ratio in the repeat runs, not every such curve was filed as active; the % refers to the signal ratio)
Summary of the method: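 An ARE-responsive beta-lactamase gene stably integrated in HepG2 cells serves as reporter. After 5 h plating and 16 h compound incubation at 37 C, fluorescence of the B/G FRET substrate was measured.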

[7] = qHTS assay for small molecule agonists of the antioxidant response element (ARE) signaling pathway - cell viability counter screen (AID 743203; calls by dose curve; note: nearly all actives have a fitted effect of over 55% in size)
Summary of the method: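 HepG2 cells carrying ARE-driven beta-lactamase; 2,000 cells/well; 5 hrs plating; compound pinned from DMSO; 16 hrs 37C/5% CO2; CellTiter-Glo added; 30 min RT; luminescence.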

[8] = qHTS assay for small molecule activators of the heat shock response signaling pathway - cell viability counter screen (AID 743209); note: nearly all actives have a fitted effect of over 50% in size
Summary of the method: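 Luminescence from CellTiter-Glo, added after the beta-lactamase FRET read, gave the viability signal. Cells were HSE-bla HeLa treated with DMSO-dissolved compounds for 5 h at 37 C following overnight plating.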

[9] = qHTS assay to identify small molecule agonists of the peroxisome proliferator-activated receptor delta (PPARd) signaling pathway - cell viability counter screen (AID 743211); note: nearly all actives have a fitted effect of over 55% in size
Summary of the method: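 Multiplexed format: after the 2 h room-temperature LiveBLAzer B/G FRET step, CellTiter-Glo was added to the same wells. Luminescence after 30 min gave cell viability; compound exposure was 17 h at 37C.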

[10] = target: Peroxisome proliferator-activated receptor delta (Homo sapiens) (UniProt Q03181); experiment: qHTS assay to identify small molecule agonists of the peroxisome proliferator-activated receptor delta (PPARd) signaling pathway (AID 743212; calls by dose curve)
Summary of the method: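 HEK293H UAS-bla reporter cells, human PPARd system; compounds delivered in DMSO after 5 h plating, then at 37 C. Beta-lactamase FRET read, 2 h RT substrate step.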

[11] = qHTS assay to identify small molecule antagonists of the peroxisome proliferator-activated receptor delta (PPARd) signaling pathway - cell viability counter screen (AID 743213); note: nearly all actives have a fitted effect of over 50% in size; note: potency is the fitted concentration of half-maximal effect
Summary of the method: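 In this counter screen, HEK293H cells carrying a UAS-beta-lactamase reporter are co-treated with test compounds and 300 nM L165041 (final) for 17 h at 37 C; cell viability is quantified by CellTiter-Glo luminescence.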

[12] = target: Peroxisome proliferator-activated receptor delta (Homo sapiens) (UniProt Q03181); experiment: qHTS assay to identify small molecule antagonists of the peroxisome proliferator-activated receptor delta (PPARd) signaling pathway (AID 743215; active = well fitted inhibition curve with a large enough effect in the signal ratio in the repeat runs, not every such curve was filed as active; the % refers to the signal ratio;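 note: cells stimulated with agonist L165041 at 300 nM final during compound exposure; series mostly up to about 62 µM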)
Summary of the method: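 Read-out is beta-lactamase FRET fluorescence, measured 2 h after substrate addition at room temperature. Beforehand, UAS-bla HEK293H cells carrying the PPARd reporter were exposed to compounds with L165041 at 300 nM final for 17 h at 37 C.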

[13] = qHTS assay to identify small molecule agonists of the farnesoid-X-receptor (FXR) signaling pathway - cell viability counter screen (AID 743218); note: nearly all actives have a fitted effect of over 45% in size
Summary of the method: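 HEK 293T FXR-bla cells; 5 h pre-incubation, 16 h compound exposure at 37 C; LiveBLAzer substrate 2 h RT, then CellTiter-Glo 30 min RT, luminescence.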

[14] = target: Bile acid receptor (Homo sapiens) (UniProt Q96RI1); experiment: qHTS assay to identify small molecule agonists of the farnesoid-X-receptor (FXR) signaling pathway (AID 743220; active = well fitted activation curve with a large enough effect in the signal ratio in the repeat runs, not every such curve was filed as active; the % refers to the signal ratio)
Summary of the method: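 Beta-lactamase reporter under UAS control in GeneBLAzer FXR HEK 293T cells (5000/well) measured with LiveBLAzer FRET substrate after 2 h at room temperature. Compound exposure lasted 16 h at 37C.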

[15] = qHTS assay to identify small molecule antagonists of the farnesoid-X-receptor (FXR) signaling pathway - cell viability counter screen (AID 743221; active = well fitted cell-killing curve with a large enough effect in the repeat runs, not every such curve was filed as active; note: nearly all actives have a fitted effect of over 50% in size)
Summary of the method: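 CellTiter-Glo, 30 min RT, luminescence; same wells as the LiveBLAzer FRET read. Cells: FXR-UAS-bla HEK 293T. Treatment: compound with chenodeoxycholic acid 50 uM final, 16 h at 37 C.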

[16] = target: Vitamin D3 receptor (Homo sapiens) (UniProt P11473); experiment: qHTS assay to identify small molecule agonists of the vitamin D receptor (VDR) signaling pathway (AID 743222; calls by dose curve)
Summary of the method: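 VDR-bla cells, 2,000/well; 4 h preincubation 37C; cpd (DMSO) 16 h; LiveBLAzer B/G substrate 2 h RT; fluorescence intensity read.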

[17] = target: Vitamin D3 receptor (Homo sapiens) (UniProt P11473); experiment: qHTS assay to identify small molecule antagonists of the vitamin D receptor (VDR) signaling pathway (AID 743223; active = well fitted inhibition curve with a large enough effect in the signal ratio in the repeat runs, not every such curve was filed as active; the % refers to the signal ratio)
Summary of the method: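 After VDR-bla cells are plated and left 4 h at 37C, DMSO-dissolved compounds and 3 nM (final) calcitriol agonist are added. Incubation continues 16 h at 37C; FRET beta-lactamase substrate then develops 2 h at room temperature.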

[18] = qHTS assay to identify small molecule agonists of the vitamin D receptor (VDR) signaling pathway - cell viability counter screen (AID 743224); note: series mostly up to about 63 µM; nearly all actives have a fitted effect of over 50% in size
Summary of the method: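 Luminescence from CellTiter-Glo, read after 30 min at room temperature, reports viability of VDR-bla cells treated with compounds for 16 h at 37C in the wells used for the beta-lactamase FRET read.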

[19] = qHTS assay for small molecule activators of the heat shock response signaling pathway (AID 743210; active = well fitted activation curve with a large enough effect in the signal ratio in the repeat runs, with a control signal flat, not every such curve was filed as active; the % refers to the signal ratio;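 note: HeLa cells with beta-lactamase reporter driven by heat shock elements; series mostly up to about 63 µM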)
Summary of the method: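 In HSE-bla HeLa cells, 5 h compound incubation (37 C) precedes addition of LiveBLAzer B/G substrate; after 2.5 h at room temperature, fluorescence intensity indicates reporter induction.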

[20] = target: Bile acid receptor (Homo sapiens) (UniProt Q96RI1); experiment: qHTS assay to identify small molecule antagonists of the farnesoid-X-receptor (FXR) signaling pathway (AID 743217; active = well fitted inhibition curve with a large enough effect in the signal ratio in the repeat runs, not every such curve was filed as active; the % refers to the signal ratio)
Summary of the method: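 HEK 293T FXR-UAS-bla, 5000 cells/well; compound + CDCA 50 uM final; 16 h, 37 °C; B/G FRET substrate 2 h RT; fluorescence.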

Measured: Potency

Sequence of Peroxisome proliferator-activated receptor delta (Homo sapiens) (Q03181 whole entry, looked up): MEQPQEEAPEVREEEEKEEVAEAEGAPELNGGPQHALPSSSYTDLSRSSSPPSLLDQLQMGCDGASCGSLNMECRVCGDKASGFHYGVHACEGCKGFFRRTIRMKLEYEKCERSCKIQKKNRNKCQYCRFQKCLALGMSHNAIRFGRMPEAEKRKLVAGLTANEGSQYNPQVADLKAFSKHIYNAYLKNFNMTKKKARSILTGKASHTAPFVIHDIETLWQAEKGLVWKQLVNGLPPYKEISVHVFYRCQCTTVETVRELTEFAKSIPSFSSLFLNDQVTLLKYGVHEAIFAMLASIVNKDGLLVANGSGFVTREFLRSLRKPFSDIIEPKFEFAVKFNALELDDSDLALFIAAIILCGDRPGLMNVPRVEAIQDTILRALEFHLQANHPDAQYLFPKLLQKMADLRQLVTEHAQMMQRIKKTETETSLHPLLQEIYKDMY
Sequence of Peroxisome proliferator-activated receptor gamma (Homo sapiens) (P37231 whole entry, looked up): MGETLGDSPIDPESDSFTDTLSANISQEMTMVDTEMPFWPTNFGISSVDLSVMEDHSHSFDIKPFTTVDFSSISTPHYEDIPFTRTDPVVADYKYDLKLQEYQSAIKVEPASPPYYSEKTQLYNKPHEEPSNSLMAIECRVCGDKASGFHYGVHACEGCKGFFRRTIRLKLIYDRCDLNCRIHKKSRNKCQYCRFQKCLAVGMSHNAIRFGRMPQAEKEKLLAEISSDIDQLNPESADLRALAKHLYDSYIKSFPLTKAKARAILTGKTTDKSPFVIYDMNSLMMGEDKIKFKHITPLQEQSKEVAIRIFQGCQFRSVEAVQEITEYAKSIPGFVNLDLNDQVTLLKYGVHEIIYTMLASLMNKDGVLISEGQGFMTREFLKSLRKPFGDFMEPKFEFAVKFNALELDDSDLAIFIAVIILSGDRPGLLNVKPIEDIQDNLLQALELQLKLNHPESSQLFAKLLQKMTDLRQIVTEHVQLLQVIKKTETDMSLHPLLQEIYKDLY
Sequence of Aryl hydrocarbon receptor (Homo sapiens) (P35869 whole entry, looked up): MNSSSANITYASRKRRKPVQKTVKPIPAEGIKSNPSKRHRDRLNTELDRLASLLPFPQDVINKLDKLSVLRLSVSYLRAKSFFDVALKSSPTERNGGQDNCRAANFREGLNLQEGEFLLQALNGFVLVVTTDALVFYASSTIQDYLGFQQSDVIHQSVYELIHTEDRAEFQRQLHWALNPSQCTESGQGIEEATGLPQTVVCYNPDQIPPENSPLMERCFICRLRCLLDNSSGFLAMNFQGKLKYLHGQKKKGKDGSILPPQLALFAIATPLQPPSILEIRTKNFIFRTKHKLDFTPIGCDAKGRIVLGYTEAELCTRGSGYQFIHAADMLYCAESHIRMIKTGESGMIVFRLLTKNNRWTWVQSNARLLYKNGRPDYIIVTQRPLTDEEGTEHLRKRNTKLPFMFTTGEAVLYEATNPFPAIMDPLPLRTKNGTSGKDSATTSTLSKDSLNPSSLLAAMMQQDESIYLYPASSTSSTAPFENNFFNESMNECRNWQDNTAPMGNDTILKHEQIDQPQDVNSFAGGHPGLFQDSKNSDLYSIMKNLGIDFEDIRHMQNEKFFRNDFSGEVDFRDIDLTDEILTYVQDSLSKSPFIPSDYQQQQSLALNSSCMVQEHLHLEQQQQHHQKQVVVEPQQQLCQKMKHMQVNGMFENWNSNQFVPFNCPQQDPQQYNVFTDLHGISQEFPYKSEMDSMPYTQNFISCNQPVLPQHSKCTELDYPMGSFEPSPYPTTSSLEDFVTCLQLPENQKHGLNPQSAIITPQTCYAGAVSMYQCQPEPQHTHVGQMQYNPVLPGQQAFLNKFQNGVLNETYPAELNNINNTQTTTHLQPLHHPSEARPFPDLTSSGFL
Sequence of Bile acid receptor (Homo sapiens) (Q96RI1 whole entry, looked up): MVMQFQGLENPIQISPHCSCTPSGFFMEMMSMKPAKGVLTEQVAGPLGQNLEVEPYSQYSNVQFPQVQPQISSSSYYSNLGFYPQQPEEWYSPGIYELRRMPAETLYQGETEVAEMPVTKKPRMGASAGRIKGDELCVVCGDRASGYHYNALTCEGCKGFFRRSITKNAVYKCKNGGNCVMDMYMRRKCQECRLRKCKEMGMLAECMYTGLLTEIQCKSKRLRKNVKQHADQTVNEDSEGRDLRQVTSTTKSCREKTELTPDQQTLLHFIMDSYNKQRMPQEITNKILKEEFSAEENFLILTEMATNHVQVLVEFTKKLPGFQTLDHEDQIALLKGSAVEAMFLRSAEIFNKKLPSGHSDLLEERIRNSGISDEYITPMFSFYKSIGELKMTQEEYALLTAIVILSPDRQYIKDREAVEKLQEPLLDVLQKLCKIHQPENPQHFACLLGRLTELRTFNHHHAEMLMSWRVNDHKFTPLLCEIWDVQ
Sequence of Vitamin D3 receptor (Homo sapiens) (P11473 whole entry, looked up): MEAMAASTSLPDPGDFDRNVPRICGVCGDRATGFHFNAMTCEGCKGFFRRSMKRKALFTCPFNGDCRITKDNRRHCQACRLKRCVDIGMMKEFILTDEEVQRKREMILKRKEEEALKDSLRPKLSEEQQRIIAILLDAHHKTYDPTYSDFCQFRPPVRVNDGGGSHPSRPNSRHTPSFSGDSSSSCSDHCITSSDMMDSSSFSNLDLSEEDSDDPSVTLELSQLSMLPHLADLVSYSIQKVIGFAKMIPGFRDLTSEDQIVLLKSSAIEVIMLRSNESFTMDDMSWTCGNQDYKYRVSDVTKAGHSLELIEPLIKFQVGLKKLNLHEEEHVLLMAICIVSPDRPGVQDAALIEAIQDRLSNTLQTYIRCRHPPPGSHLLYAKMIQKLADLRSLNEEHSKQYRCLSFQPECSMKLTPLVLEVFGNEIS

CCC1(C)NC(=O)NC1=O (stereo not given)
not listed: [19] | [20]
inactive: all other assays above

Cc1cc(NS(=O)(=O)c2ccc(N)cc2)nc(C)n1
not listed: [14] | [16] | [17] | [20]
inactive: all other assays above

CO[Si](C)(C)OC
not listed: [10] | [12] | [14] | [16] | [17] | [18] | [20]
inactive: all other assays above

C[C@@H]1CN(c2c(F)c(N)c3c(=O)c(C(=O)O)cn(C4CC4)c3c2F)C[C@H](C)N1
not listed: [12] | [18] | [20]
inactive: all other assays above

O=c1[nH]cnc2c1ncn2[C@@H]1O[C@H](CO)[C@@H](O)[C@H]1O
not listed: [10] | [18]
inactive: all other assays above

CCc1nnc(NS(=O)(=O)c2ccc(N)cc2)s1
not listed: [10] | [12]
inactive: all other assays above

CCOC(=O)C1CC(=O)C(=C(O)C2CC2)C(=O)C1 (stereo not given)
not listed: [8] | [10] | [20]
inactive: all other assays above

CCCN(CCC)C(=O)C(CCC(=O)O)NC(=O)c1ccccc1 (stereo not given)
not listed: [14] | [17] | [18] | [20]
inactive: all other assays above

Clc1cccc(-c2cc(Cl)cc(Cl)c2)c1
not listed: [10] | [12] | [13] | [14] | [16] | [19] | [20]
inactive: all other assays above

C=CC1CO1 (stereo not given)
not listed: [10] | [12] | [14] | [17] | [20]
inactive: all other assays above

CC(=O)N[C@@H](CC(C)C)C(=O)O
not listed: [8] | [11] | [12] | [20]
inactive: all other assays above

NC/C=C/C(=O)O
not listed: [8] | [14] | [20]
inactive: all other assays above

Cc1c(C(=O)NCCO)[n+](=O)c2ccccc2n1[O-]
not listed: [14] | [20]
inactive: all other assays above

CCCCCCCCCC#N
not listed: [10] | [14] | [16] | [17] | [18] | [20]
inactive: all other assays above

CC1=C(O)C(=O)OC1C (stereo not given)
not listed: [10] | [20]
inactive: all other assays above

CCCCC1CCC(=O)O1 (stereo not given)
not listed: [8] | [10] | [12] | [14] | [16] | [17] | [20]
inactive: all other assays above

CN(CC1(C)CCCO1)S(=O)(=O)c1ccc(Cl)c(S(N)(=O)=O)c1 (stereo not given)
not listed: [16] | [17]
inactive: all other assays above

CC(C)(C)c1cccc(O)c1
not listed: [10] | [14] | [16] | [19] | [20]
inactive: all other assays above

CC(=O)Nc1ccc(C)c(Cl)c1
not listed: [8] | [10] | [11] | [13]
inactive: all other assays above

CO[C@@]1(NC(=O)CSCC#N)C(=O)N2C(C(=O)O)=C(CSc3nnnn3C)CS[C@@H]21
not listed: [12] | [14] | [16] | [17] | [20]
inactive: all other assays above

CCCCNCCCC
not listed: [10] | [11] | [12] | [14] | [18] | [20]
inactive: all other assays above

O=C(O)c1cccc(Cl)c1Cl
not listed: [11] | [12] | [14] | [18] | [20]
inactive: all other assays above

CN1CCN(c2c(F)cc3c(=O)c(C(=O)O)cn(CCF)c3c2F)CC1
not listed: [14] | [18] | [20]
inactive: all other assays above

Cc1c[nH]c(=S)[nH]c1=O
active: [11] 55.1 µM
not listed: [9] | [12] | [14] | [16] | [18] | [19] | [20]
inactive: all other assays above

CCC(=O)Nc1ccc(O)cc1
not listed: [10] | [20]
inactive: all other assays above

O=C1C=CC(=O)O1
not listed: [8] | [16] | [20]
inactive: all other assays above

COc1cc(Cl)ccc1Cl
not listed: [11] | [14] | [18] | [20]
inactive: all other assays above

Cc1cc2nc(N)sc2cc1C
active: [1] 6.17 µM
not listed: [10] | [11] | [12] | [16]
inactive: all other assays above

COc1ccccc1OCC(O)COC(N)=O (stereo not given)
not listed: [14] | [16] | [17] | [20]
inactive: all other assays above

FC(F)(F)C(Cl)(Cl)Cl
not listed: [12] | [17] | [20]
inactive: all other assays above

C1CSCCS1
not listed: [14] | [16] | [17] | [20]
inactive: all other assays above

CCCNC(C)C(=O)Nc1c(C)csc1C(=O)OC (stereo not given)
not listed: [10] | [12] | [14] | [20]
inactive: all other assays above

CCOC(=O)NCCC[Si](OCC)(OCC)OCC
not listed: [8] | [10] | [12] | [14] | [17] | [20]
inactive: all other assays above

Oc1ccccc1C=NCc1ccccc1
not listed: [10]
inactive: all other assays above
